High-throughput results (PubChem BioAssay)
Shown are actives, neighbours in structure and some others; about 1.9% of the full set was active somewhere.
S1P4 agonist – agonists of human S1P4 receptor; O95977; S1P4-expressing cell line, agonist reporter assay; activation, % at 4.98 µM; actives 0.35% (n = 220,000); AID 1509; in the data active means activation above about 11%
EP2 antag – EP2 receptor (human) inhibition; P43116; C6 glioma cells expressing human EP2, cAMP TR-FRET; cells stimulated with saturating PGE2; inhibition, % at 25 µM; actives 0.52% (n = 260,000); AID 1422;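 active means percent inhibition above 40 after rounding to a whole number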;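 further: rat C6 glioma host cells with rolipram phosphodiesterase inhibitor present; the protocol text gives 20 µM as final concentration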
EP2 mod – modulators of human EP2 prostaglandin E2 receptor; actives 0.83% (n = 260,000); EP2-expressing cells, cAMP HTRF FRET, PGE2 co-stimulation; AID 940; P43116; induction, % at 25 µM;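 active means compounds whose cAMP rise, as percent of the full-agonist control response, exceeds 60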;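 further: rat C6 glioma line stably carrying human EP2 under a CMV promoter; the protocol text gives 20 µM as final concentration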
S1P3 antag – antagonists of human S1P3 receptor; CHO S1P3 NFAT-BLA reporter, FRET fluorescence, antagonist mode; inhibition, % at 4.98 µM; actives 0.27% (n = 170,000);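 active means inhibition above the plate cutoff, the mean inhibition of test wells on that plate plus 3 SD, cut at about 28% in these data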;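 further: cells challenged with S1P at its EC80 of 0.8 µM; blue over green emission ratio from cleaved BLA substrate after 4 h stimulation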
Target sequence (Q99500 whole entry, looked up): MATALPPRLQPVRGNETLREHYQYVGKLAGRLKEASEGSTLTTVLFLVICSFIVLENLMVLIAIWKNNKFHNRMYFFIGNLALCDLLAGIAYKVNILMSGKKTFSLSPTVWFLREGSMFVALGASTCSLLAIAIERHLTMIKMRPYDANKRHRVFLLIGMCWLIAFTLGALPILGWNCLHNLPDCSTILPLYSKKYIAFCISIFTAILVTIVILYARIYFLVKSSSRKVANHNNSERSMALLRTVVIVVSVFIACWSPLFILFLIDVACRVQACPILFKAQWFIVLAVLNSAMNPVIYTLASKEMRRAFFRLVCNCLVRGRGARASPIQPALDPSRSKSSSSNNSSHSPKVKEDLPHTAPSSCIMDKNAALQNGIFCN
Pf gamet viab – P. falciparum stage V gametocyte viability inhibition; P. falciparum stage V gametocytes, ATP luminescence, 24 h; actives 0.065% (n = 150,000); inhibition, % at 10.9 µM;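 active means inhibition above the mean plus 3 SD of compounds within the control limits, set per campaign, cut at about 38% in these data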
S1P4 antagonist – human S1P4 receptor antagonism; inhibition, % at 4.98 µM; S1P4-expressing cells, antagonist mode, reporter read-out; actives 0.26% (n = 220,000); O95977; in the data active means inhibition above about 29%
S1P4 antag cf – human S1P4 antagonism, confirmation; actives 71% (n = 520); AID 1524; inhibition, % at 4.98 µM; shares compounds with S1P4 antagonist; S1P4-expressing cell line, antagonist mode, reporter read-out; in the data active means inhibition above about 30%
S1P1 antag – counter-screen for S1P4 antagonists: antagonists of human S1P1 | shares compounds with S1P4 antagonist | cell-based S1P1 antagonist counterscreen, inhibition | inhibition, % at 4.98 µM | actives 37% (n = 520); in the data active means inhibition above about 40%;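 further: receptor stimulated with S1P near its EC80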
Each line names hits and unclear results; the compound was inactive in the other large screens (follow-up assays come after a bar, where shown).

Cc1onc(-c2ccccc2)c1C(=O)Nc1nnc(-c2ccncc2)s1	S1P4 antagonist 51 | S1P4 antag cf 63 | S1P1 antag inactive
COc1cc(C(N)=O)cc(Cl)c1OCc1ccccc1	none
C=CCn1c(N2CCC(C(=O)Nc3nnc(C(C)C)s3)CC2)nc2ccccc21	none (no result: S1P4 agonist, EP2 antag, S1P3 antag, Pf gamet viab, S1P4 antagonist)
N/C(=N\OC(=O)COc1ccc2ccccc2c1Br)c1cccnc1	none
CC(C)(C)C(=O)Cn1ncc(Br)c(Br)c1=O	S1P4 antagonist 64 | S1P4 antag cf 93 | S1P1 antag inactive
COc1ccc(C(=O)N(CCc2cccc(C)c2)Cc2cc3cccc(C)c3[nH]c2=O)cc1OC	none (no result: S1P4 agonist, S1P3 antag, Pf gamet viab, S1P4 antagonist)
Cc1cc(C)c(C)c(OCc2nc(-c3cccnc3)no2)c1	S1P4 antagonist 30 | S1P4 antag cf inactive | S1P1 antag inactive
COc1ccc(C(=O)/C=C2\Sc3ccccc3N2C)cc1	none
CN1/C(=C/C(=O)c2nc(S(C)(=O)=O)ncc2Cl)C(C)(C)c2ccccc21	S1P4 antagonist 65 (no result: Pf gamet viab) | S1P4 antag cf 111 | S1P1 antag inactive
Cc1ccc2c(C)c(C(=O)Nc3c(C)n(C)n(-c4ccccc4)c3=O)oc2c1C	S1P4 antagonist 29 | S1P4 antag cf 61 | S1P1 antag inactive
Cc1nc2c(=O)n(C)c(=O)n(C)c2nc1Cl	S1P4 antagonist 49 | S1P4 antag cf 94 | S1P1 antag 51
COc1ccc(OC)c2c1C(=O)C(Cl)=C(Cl)C2=O	EP2 antag 112, S1P3 antag 31, S1P4 antagonist 56 | S1P4 antag cf 107 | S1P1 antag 74
Cc1onc(-c2ccccc2)c1C(=O)Nc1ccncc1	none
Cc1ccc(CN(CCCN2CCOCC2)Cc2cnn(C)c2)o1	none (no result: S1P4 agonist, S1P3 antag, Pf gamet viab, S1P4 antagonist)
COc1ccccc1-c1cc(C(F)(F)F)nc(S(C)(=O)=O)n1	S1P4 antagonist 68 (no result: EP2 antag, S1P3 antag, Pf gamet viab) | S1P4 antag cf 86 | S1P1 antag inactive
C=CCn1c(Sc2ncc([N+](=O)[O-])s2)n[nH]c1=O	S1P4 antagonist 69 | S1P4 antag cf 111 | S1P1 antag 51
Cc1nc2sc3c(c2c(=O)n1N)CCC(C)C3 (stereo not drawn)	none (no result: S1P4 agonist, S1P3 antag, Pf gamet viab, S1P4 antagonist)
COCCOC(=O)C1=C(C)N=C2SCCC(=O)N2C1c1ccc(OC(=O)c2ccco2)cc1 (stereo not drawn)	S1P4 antagonist 35 (no result: S1P3 antag) | S1P4 antag cf 54 | S1P1 antag 52
COc1ccc(-n2c(SCC(=O)O)nc3sc4c(c3c2=O)CCC4)cc1	none
O=C(Cc1c(F)cccc1Cl)Nc1ncccn1	none (no result: S1P4 agonist, S1P3 antag, Pf gamet viab, S1P4 antagonist)
CN1c2ccccc2Oc2nnc(N3CCN(Cc4ccccc4)CC3)cc21	S1P4 antagonist 33 (no result: Pf gamet viab) | S1P4 antag cf inactive | S1P1 antag inactive
Nc1cccc2c1C(=O)N(C(=O)c1ccc(Cl)c(S(=O)(=O)N3CCCCCC3)c1)C2=O	S1P4 antagonist 32 (no result: S1P3 antag, Pf gamet viab) | S1P4 antag cf 33 | S1P1 antag inactive
S=C1Cc2ccccc2N1	S1P4 antagonist 35 | S1P4 antag cf 110 | S1P1 antag 44
Cc1cc2oc(C(=O)Nc3c(C)n(C)n(-c4ccccc4)c3=O)c(C)c2cc1C	S1P4 antagonist 30 | S1P4 antag cf 61 | S1P1 antag 48
COc1ccc(NC(=O)/C(Cl)=C(/Cl)S(=O)(=O)Cc2ccc(C)cc2)cn1	S1P4 antagonist 60 (no result: S1P3 antag, Pf gamet viab) | S1P4 antag cf 116 | S1P1 antag 89
COc1cc(NC2CCCCC2O)c2nc(-c3ccc(Cl)cc3)ccc2c1 (stereo not drawn)	S1P4 antagonist 30 (no result: Pf gamet viab) | S1P4 antag cf 65 | S1P1 antag 62
O=S(=O)(c1ccc(Cl)c(Cl)c1)c1snnc1-c1ccccc1	S1P4 antagonist 56 (no result: S1P3 antag, Pf gamet viab) | S1P4 antag cf 114 | S1P1 antag 75
CC(C)CCSc1nc2c(c(=O)[nH]c(=O)n2C)n1CCCc1ccccc1	none (no result: Pf gamet viab)
COc1ccccc1CCN=C(N)NS(=O)(=O)c1ccccc1	none (no result: Pf gamet viab)
O=C(CN1C(=O)c2ccccc2S1(=O)=O)NCc1ccc(Cl)cc1Cl	none (no result: S1P4 agonist, S1P3 antag, Pf gamet viab, S1P4 antagonist)
CC1=NNC(=O)/C1=C\c1cn(-c2ccccc2)nc1-c1ccccc1	S1P4 antagonist 36 | S1P4 antag cf 116 | S1P1 antag 55
COc1ccc(-c2cc(C(F)F)n3ncc(C(=O)N4C(C)CCCC4C)c3n2)cc1 (stereo not drawn)	none (no result: S1P4 agonist, S1P3 antag, Pf gamet viab, S1P4 antagonist)
COCCNc1ncnc2c1cnn2-c1ccc(Cl)cc1	S1P4 antagonist 33 (no result: S1P3 antag) | S1P4 antag cf inactive | S1P1 antag inactive
Cc1onc(-c2ccccc2Cl)c1C(=O)OCn1nnc2ccccc2c1=O	S1P4 antagonist 30 (no result: Pf gamet viab) | S1P4 antag cf inactive | S1P1 antag inactive
COc1cc(CN[C@@H]2CCC(=O)N[C@H]2c2cc(F)cc(F)c2)cc2c1OCO2	none (no result: S1P4 agonist, S1P3 antag, Pf gamet viab, S1P4 antagonist)
CCc1[nH]nc(NS(=O)(=O)c2ccc3c(c2)oc(=O)n3C(C)C)c1C	none (no result: S1P4 agonist, S1P3 antag, Pf gamet viab, S1P4 antagonist)
CCCC(C)C1C(C#N)=C(N)Oc2n[nH]c(C)c21 (stereo not drawn)	none (no result: S1P4 agonist, S1P3 antag, Pf gamet viab, S1P4 antagonist)
